# Columns and labels:
# Type in all cases: functional
# [1] = molecular target: Solute carrier family 2, facilitated glucose transporter member 1 (Homo sapiens) (UniProt P11166); assay: ST_JUDE_LEISH: Cytotoxicity at 2uM final concentration against transgenic Leishmania Mexicana promastigotes LmGLUT1 that are glucose transport deficient and complemented with the human glucose transporter GLUT1. Activity is measured by DNA content using SYBR green in vitro
# [2] = molecular target: Hexose transporter 1 (Plasmodium falciparum) (UniProt O97467); assay: ST_JUDE_LEISH: Cytotoxicity at 2uM final concentration against transgenic Leishmania Mexicana promastigotes LmPfHT that are glucose transport deficient and complemented with the Plasmodium falciparum hexose transporter. Activity is measured by DNA content using SYBR green in vitro
# [3] = molecular target: Glucose transporter (Leishmania mexicana) (UniProt O61059); assay: ST_JUDE_LEISH: Cytotoxicity at 2uM final concentration against transgenic Leishmania Mexicana promastigotes LmGT2 that are glucose transport deficient and complemented with the L. Mexicana glucose transporter 2. Activity is measured by DNA content using SYBR green in vitro
# Sequence of Solute carrier family 2, facilitated glucose transporter member 1 (Homo sapiens) (P11166 whole entry): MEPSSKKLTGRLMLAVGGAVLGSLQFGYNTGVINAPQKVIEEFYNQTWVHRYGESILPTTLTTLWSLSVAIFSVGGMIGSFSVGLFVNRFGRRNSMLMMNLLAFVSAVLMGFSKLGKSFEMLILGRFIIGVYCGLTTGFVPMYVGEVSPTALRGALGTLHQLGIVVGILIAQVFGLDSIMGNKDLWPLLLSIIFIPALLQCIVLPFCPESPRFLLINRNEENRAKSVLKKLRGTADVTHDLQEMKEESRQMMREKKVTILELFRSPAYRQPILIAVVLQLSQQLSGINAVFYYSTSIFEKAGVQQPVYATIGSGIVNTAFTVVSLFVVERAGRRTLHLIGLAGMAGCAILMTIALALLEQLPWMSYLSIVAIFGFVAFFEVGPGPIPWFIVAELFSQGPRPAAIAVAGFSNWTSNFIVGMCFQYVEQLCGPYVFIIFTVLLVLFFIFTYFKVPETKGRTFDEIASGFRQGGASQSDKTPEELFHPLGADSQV
Compound,inhibition [1],inhibition [2],inhibition [3]
Cc1ccc(CNC(=O)c2ccc(CN3CCCN(Cc4ccsc4)CC3)cc2)cc1,1.42%,0.79%,2.87%
CCc1ccccc1N=C1c2c(cccc2[N+](=O)[O-])C(=O)C1C(C)=O (stereo unspecified),-1.62%,-1.21%,-2.14%
CC(C)Cc1nc(N2CCOCC2)c2nnn(Cc3ccccc3)c2n1,3.23%,1.31%,1.84%
O=S(=O)(NCCN1CCCC1)c1cccc(-c2cccc(CNCc3ccccc3)c2)c1,20%,17.2%,11.7%
OC(CN(Cc1ccccc1)Cc1ccccc1)Cn1c2ccc(Cl)cc2c2cc(Cl)ccc21 (stereo unspecified),-0.34%,0.27%,1.37%
CC1CN(c2cnn(Cc3ccc(NC(=O)Nc4ccc(F)cc4[N+](=O)[O-])cc3)c(=O)c2Cl)CC(C)N1 (stereo unspecified),2.34%,1.28%,2.58%
Cc1cc(CN2CC[C@H](NC(=O)c3ccc(Cl)c(Cl)c3)C2)ccc1OCCN1CCNCC1,-0.62%,0.59%,0.3%
COc1ccc(OCc2ccccn2)c(C2CCN(CCCCNC(=O)c3ccc(NC(=O)c4ccc(Cl)cc4)cc3)CC2)c1,1.01%,-4.32%,-2.76%
CN(CCCN(C)c1cc(NC(=O)c2cccc(F)c2)ccn1)Cc1cccc(O)c1,-2.2%,0.99%,-0.68%
Cc1cc(NC2CCN(CC3CCCCC3)C2)nc(Nc2ccc(Cl)cc2)n1 (stereo unspecified),3.89%,3.7%,2.63%
COc1ccc2nccc([C@@H](O)CN3CCC(NC(=O)C(c4cc5ccccc5o4)N4CCN(C(c5ccccc5)c5ccccc5)CC4)CC3)c2c1 (stereo partly specified),3.01%,1.55%,1.41%
O=C(Cc1cccc(OCCCN(Cc2cccc(C(F)(F)F)c2Cl)CC(c2ccccc2)c2ccccc2)c1)NCc1ccco1,-1.28%,2.42%,-2.47%
CCc1nonc1NC(=O)c1oc2c(C)c(C)ccc2c1C,7.09%,5.3%,7.88%
CC(C)n1ncc2c3c(N)nc(N)nc3ccc21,1.85%,1.69%,2.51%
CCN(CC)CCN(Cc1ccc(-c2ccc(C(F)(F)F)cc2)cc1)C(=O)Cn1c(CCc2cccc(F)c2F)cc(=O)cc1-c1ccccc1,1.88%,3.45%,-1.71%
O=C(c1ccco1)c1cn(CCOc2ccccc2)c2ccccc12,1.36%,1.5%,-0.07%

Compound,inhibition [1],inhibition [2],inhibition [3]
CC(=O)N(C)c1cccc(C(=O)Nc2cccc(-c3ccc(-c4nc5cc(C(F)(F)F)ccc5[nH]4)cc3)c2)c1,4.32%,4.03%,4.63%
CCN1CCN(c2cc(C)c3cc(NC(=O)c4cc(OC)cc(OC)c4)ccc3n2)CC1,-0.26%,1.03%,2.19%
N#Cc1ccc2c(c1)CN(C1CCC(NC(=O)C3=Cc4cc(Cl)ccc4OC3)CC1)CCC2 (stereo unspecified),8.34%,6.19%,5.6%
Clc1cccc(Nc2ccc3c(N4CCCCC4)ncnc3n2)c1,12%,10.8%,4.28%
CCCN1CCN(CCCNC(=O)c2cc3c(Cl)nc4ccc(C)cc4c3s2)CC1,-1.56%,1.08%,-1.97%
O=C(/C=C/c1ccc(Cl)c(Cl)c1)NCCCCN1CCCN(C(=O)Nc2ccc(C(F)(F)F)cc2)CC1,3.18%,4.68%,1.09%
CCNc1cc(C)nc(Nc2ccc(NC(=O)c3ccco3)cc2)n1,4.54%,3.53%,-0.01%
CC(C)(C)c1ccc(C(=O)NC2CCC(CCN3CCc4ccc(S(C)(=O)=O)cc4CC3)CC2)cc1C(F)(F)F (stereo unspecified),1.87%,2.06%,6.75%
CN1CCCC(CN2CCN(Cc3cccc(-c4ccc(-c5nc6ccccc6[nH]5)cc4)c3)CC2)C1 (stereo unspecified),7.48%,9.12%,6.63%
COCCNCc1ccc(-c2ccc3c(Nc4ccc(Cl)cc4F)ccnc3c2)o1,2.75%,2.3%,4.33%
CC(=O)OCCN1C(=O)c2ccc3c4c(ccc(c24)C1=O)C(=O)N(CCOC(C)=O)C3=O,3.05%,2.04%,0.78%
CCOc1ccc(C2CCN(CCN3CCC(NC(=O)c4ccc(-c5ccc(C(F)(F)F)cc5)cc4)CC3)CC2)c(OCC2CC2)c1,3.99%,3%,2.81%
COc1ccc(NC(=O)CCNc2cc(C)nc(NCCc3ccccc3)n2)cc1,4.71%,4.04%,2.42%
Cc1cc(O)c(CNC2CCCCC2)cc1C,1.17%,1.33%,2.92%
O=C(c1cccc(-c2noc(C(F)(F)F)n2)c1)N1CCN(c2ccncc2)CC1,11.1%,10.9%,10.8%
COc1ccc(-c2ccccc2CNc2nc(NCCc3ccc(O)cc3)nc(N3CCNCC3)n2)cc1,-2.91%,-0.55%,0.12%

# — ChEMBL document CHEMBL3433997, “St. Jude Leishmania screening dataset” (2016)
